Reference: the supplement of paper PMC10849652
Targets with a hit are over-represented here; the source holds about 8,800 in all. About 0.5% of all pairs of compound and target were hits. Values without a mark were called inactive.

Experiments:
Test in all cases: log2 fold change, soluble protein after heating vs DMSO (PISA); higher = thermal stabilisation; K562 lysate, 10 uM; active = over 0.2 and 3.5 SD of the protein, either way, in both replicates (recomputed)
[1] = compound: C=CC(=O)N1CCC[C@@H](n2nc(-c3ccc(Oc4ccccc4)cc3)c3c(N)ncnc32)C1 [ibrutinib]
Summary of the method: (§1)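 Pellets of K562 cells were dounce-homogenised in PBS pH 7.4 with 1 mM MgCl2, and the crude extract was held at 1 mg/mL protein for a 30 min treatment with 10 μM compound. Aliquots were heated for 3 min over 48°C-58°C and pooled before NP-40 was added to 0.5% at 4°C. The supernatant from 21,000xg for 90 min was quantified by TMTpro 16plex LC-MS/MS with channel sums equalised. Values are reported from duplicates as log-two fold change in thermal stability relative to solvent controls.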

[2] = compound: CC(=O)c1cnc2ccc(-c3cc(Cl)c(O)c(Cl)c3)nc2c1N[C@H]1CC[C@H](CN(C)C)CC1
Summary of the method: as §1

[3] = compound: CC(C)(C)Cn1c(N)nc2ccc(-c3[nH]c(C(C)(C)C)nc3-c3ccc(F)cc3)nc21 [ralimetinib]
Summary of the method: as §1

[4] = compound: CC(C)(O)CC(=O)NCCn1ccc2ncnc(Nc3ccc(Oc4cccc(C(F)(F)F)c4)c(Cl)c3)c21
Summary of the method: as §1

[5] = compound: CC(C)C1=C2N=C(C=C(N2N=C1)NCC3=CC=CC=C3)NCCCCCCN
Summary of the method: as §1

[6] = compound: CC1=C(C(CC(=O)N1)C2=CC=C(C=C2)C(F)(F)F)C(=O)NC3=C(C=C4C(=C3)C=NN4)F
Summary of the method: as §1

[7] = compound: CC1=C(C2=C(C=C1)C(=O)C3=CC=CC=C3N2CCCN)C
Summary of the method: as §1

[8] = compound: CC1=C(C=C(C=C1)NC(=O)C2=CC(=CC=C2)C(C)(C)C#N)NC3=CC4=C(C=C3)N=CN(C4=O)C
Summary of the method: as §1

[9] = compound: CC1=C(C=C(C=C1)NC(=O)C2=CC(=CC=C2)N(C)C)NC(=O)C3=CC=C(C=C3)O
Summary of the method: as §1

[10] = compound: CC1=CC=C(C=C1)SC2=C3C=C(SC3=CN=C2)C(=O)N
Summary of the method: as §1

Chain of UniProt O60762 (O60762 whole entry, looked up): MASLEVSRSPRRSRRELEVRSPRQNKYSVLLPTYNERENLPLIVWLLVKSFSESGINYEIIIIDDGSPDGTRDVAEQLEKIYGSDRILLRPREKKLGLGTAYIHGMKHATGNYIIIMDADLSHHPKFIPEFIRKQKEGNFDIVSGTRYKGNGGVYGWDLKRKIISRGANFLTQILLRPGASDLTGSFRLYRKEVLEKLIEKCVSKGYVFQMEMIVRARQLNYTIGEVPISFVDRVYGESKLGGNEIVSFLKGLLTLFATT
Chain of UniProt Q96DG6 (Q96DG6 whole entry, looked up): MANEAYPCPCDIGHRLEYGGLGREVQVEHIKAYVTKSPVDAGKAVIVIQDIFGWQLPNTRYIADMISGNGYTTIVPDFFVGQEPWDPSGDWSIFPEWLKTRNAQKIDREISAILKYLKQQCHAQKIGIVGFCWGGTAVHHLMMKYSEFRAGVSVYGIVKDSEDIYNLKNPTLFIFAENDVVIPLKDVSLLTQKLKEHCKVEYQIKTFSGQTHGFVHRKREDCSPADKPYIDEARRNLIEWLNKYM
Chain of UniProt P19784 (P19784 whole entry, looked up): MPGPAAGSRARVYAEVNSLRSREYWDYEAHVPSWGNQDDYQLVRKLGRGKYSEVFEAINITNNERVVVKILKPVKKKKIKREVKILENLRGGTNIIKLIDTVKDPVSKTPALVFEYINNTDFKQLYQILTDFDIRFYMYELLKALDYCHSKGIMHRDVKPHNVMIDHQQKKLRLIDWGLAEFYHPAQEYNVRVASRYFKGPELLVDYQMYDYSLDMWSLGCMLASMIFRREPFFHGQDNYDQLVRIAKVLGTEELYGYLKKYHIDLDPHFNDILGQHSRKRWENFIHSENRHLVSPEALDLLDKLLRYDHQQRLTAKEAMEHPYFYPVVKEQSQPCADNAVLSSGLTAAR
Chain of UniProt P57737 (P57737 whole entry, looked up): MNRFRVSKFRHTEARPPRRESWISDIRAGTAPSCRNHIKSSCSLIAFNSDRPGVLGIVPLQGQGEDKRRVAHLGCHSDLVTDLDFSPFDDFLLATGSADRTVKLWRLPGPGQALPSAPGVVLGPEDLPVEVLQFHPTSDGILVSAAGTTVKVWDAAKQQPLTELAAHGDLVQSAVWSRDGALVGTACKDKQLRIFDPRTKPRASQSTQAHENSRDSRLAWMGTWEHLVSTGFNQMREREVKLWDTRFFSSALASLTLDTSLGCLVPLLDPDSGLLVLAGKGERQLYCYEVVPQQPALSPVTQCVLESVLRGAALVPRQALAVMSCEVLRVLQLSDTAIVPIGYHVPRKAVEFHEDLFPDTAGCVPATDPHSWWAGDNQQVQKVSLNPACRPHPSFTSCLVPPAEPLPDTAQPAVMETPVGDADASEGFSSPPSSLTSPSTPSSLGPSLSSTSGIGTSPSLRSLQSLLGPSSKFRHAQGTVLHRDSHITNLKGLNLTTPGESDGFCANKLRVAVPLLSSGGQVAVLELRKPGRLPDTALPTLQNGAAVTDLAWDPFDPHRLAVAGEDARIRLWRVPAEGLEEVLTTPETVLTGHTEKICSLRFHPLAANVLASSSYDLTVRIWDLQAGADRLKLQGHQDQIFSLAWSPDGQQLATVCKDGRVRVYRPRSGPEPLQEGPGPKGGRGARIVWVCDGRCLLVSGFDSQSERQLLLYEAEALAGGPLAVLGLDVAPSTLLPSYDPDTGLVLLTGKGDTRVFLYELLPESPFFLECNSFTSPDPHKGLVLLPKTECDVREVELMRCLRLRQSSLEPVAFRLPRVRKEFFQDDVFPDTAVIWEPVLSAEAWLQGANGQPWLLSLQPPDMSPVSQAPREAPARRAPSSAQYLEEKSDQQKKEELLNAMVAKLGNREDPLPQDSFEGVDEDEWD
Chain of UniProt Q8WYQ5 (Q8WYQ5 whole entry, looked up): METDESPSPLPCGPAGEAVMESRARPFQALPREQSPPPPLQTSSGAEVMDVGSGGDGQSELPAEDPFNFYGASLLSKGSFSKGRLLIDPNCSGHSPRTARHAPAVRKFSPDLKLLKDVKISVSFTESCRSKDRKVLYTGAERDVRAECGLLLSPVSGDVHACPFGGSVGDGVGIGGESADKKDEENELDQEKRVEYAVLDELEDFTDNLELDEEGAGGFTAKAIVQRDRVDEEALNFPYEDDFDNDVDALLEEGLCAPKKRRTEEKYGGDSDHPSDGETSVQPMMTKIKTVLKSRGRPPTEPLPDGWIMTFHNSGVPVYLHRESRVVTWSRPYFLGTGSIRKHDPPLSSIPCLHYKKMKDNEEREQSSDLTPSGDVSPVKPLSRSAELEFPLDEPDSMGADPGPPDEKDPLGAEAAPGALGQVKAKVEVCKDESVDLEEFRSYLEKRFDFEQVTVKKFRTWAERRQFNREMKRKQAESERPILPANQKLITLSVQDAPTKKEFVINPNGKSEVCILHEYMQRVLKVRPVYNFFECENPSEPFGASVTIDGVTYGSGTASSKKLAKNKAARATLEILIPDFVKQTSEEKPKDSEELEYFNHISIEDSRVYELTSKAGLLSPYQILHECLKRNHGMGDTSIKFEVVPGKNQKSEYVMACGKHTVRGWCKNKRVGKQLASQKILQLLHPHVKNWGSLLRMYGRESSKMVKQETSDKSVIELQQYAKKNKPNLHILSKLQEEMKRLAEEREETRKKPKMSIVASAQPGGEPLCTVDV
Chain of UniProt P61923 (P61923 whole entry, looked up): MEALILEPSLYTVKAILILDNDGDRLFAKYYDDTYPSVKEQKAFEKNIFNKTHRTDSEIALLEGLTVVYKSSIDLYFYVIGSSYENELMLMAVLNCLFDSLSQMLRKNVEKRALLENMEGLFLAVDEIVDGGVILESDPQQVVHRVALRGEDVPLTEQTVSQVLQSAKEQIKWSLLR
Chain of UniProt O95628 (O95628 whole entry, looked up): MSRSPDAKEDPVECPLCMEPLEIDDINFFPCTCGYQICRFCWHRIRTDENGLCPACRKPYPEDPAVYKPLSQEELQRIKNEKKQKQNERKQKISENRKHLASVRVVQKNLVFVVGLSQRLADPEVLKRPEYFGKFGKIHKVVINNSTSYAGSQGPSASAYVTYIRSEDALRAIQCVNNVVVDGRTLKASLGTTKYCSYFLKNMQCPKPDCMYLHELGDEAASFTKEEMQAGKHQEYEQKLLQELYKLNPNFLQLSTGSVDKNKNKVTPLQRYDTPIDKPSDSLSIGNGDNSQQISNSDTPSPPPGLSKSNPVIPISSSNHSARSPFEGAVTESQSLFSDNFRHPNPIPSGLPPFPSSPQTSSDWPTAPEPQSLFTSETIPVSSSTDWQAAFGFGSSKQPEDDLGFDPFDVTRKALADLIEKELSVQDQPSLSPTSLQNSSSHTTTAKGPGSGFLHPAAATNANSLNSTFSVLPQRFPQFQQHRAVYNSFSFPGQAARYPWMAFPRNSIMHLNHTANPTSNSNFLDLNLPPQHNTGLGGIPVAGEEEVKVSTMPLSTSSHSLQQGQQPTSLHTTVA
Chain of UniProt O75208 (O75208 whole entry, looked up): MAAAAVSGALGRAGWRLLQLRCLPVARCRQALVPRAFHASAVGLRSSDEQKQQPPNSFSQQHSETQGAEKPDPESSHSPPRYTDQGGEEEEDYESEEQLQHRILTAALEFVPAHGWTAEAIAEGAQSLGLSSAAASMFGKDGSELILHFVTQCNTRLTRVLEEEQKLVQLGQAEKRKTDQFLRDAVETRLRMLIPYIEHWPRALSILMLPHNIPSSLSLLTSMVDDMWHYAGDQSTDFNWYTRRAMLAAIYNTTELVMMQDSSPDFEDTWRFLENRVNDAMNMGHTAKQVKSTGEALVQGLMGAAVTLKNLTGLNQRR
Chain of UniProt Q13217 (Q13217 whole entry, looked up): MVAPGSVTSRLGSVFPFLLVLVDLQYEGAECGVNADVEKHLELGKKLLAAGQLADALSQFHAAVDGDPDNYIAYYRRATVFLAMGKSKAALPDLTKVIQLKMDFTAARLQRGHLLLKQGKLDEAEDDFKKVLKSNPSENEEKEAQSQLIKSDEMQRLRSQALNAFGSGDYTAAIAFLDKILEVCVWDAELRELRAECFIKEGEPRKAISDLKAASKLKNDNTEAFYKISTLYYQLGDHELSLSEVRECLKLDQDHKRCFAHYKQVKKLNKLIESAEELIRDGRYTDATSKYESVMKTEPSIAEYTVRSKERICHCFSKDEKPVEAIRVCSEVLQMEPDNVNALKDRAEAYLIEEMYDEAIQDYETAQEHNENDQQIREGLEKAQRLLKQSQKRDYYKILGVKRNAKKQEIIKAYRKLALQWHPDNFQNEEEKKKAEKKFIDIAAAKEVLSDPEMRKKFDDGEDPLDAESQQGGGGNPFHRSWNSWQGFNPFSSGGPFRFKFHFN
Chain of UniProt Q9Y315 (Q9Y315 whole entry, looked up): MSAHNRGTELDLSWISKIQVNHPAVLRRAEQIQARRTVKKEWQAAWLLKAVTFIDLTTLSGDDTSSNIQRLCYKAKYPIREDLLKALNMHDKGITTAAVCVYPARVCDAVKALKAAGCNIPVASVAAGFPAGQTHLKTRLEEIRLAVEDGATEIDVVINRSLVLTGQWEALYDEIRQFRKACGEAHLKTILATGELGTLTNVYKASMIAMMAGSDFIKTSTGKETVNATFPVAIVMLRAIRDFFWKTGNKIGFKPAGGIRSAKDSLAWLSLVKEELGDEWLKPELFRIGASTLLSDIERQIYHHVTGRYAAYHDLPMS
Chain of UniProt Q9UHD1 (Q9UHD1 whole entry, looked up): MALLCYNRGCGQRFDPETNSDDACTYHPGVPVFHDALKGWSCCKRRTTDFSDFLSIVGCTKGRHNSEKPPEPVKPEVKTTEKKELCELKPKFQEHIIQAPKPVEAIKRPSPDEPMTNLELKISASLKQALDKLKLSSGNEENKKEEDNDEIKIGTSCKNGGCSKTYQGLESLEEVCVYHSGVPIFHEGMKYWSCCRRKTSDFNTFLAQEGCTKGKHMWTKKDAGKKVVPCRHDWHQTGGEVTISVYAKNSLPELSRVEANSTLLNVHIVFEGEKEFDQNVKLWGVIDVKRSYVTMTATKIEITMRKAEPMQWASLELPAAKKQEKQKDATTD
Chain of UniProt P99999 (P99999 whole entry, looked up): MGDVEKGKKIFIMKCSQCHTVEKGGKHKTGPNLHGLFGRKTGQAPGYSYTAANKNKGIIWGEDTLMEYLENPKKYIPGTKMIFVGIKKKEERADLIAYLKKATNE

Target | log2 fold change [1] | log2 fold change [2] | log2 fold change [3] | log2 fold change [4] | log2 fold change [5] | log2 fold change [6] | log2 fold change [7] | log2 fold change [8] | log2 fold change [9] | log2 fold change [10]
DERA (UniProt Q9Y315) | -0.011 | 0.008 | 0.008 | -0.032 | 0.013 | -0.01 | -0.037 | 0.033 | -0.008 | -0.017
DOCK10 (UniProt Q96BY6) | -0.151 | 0.02 | -0.001 | -0.008 | -0.084 | -0.161 | 0.008 | 0.246 | -0.045 | 0.022
CPT1A (UniProt P50416) | 0.042 | -0.021 | -0.016 | 0.008 | -0.026 | -0.009 | -0.041 | -0.05 | -0.008 | 0.017
COPZ1 isoform 4 (UniProt P61923) | 0.123 | 0.007 | 0 | 0.013 | 0.02 | -0.054 | 0.037 | 0.03 | -0.012 | 0.117
COQ9 (UniProt O75208) | 0.104 | 0.023 | 0.015 | -0.008 | -0.036 | 0.017 | 0.007 | -0.024 | 0.037 | 0
CMBL (UniProt Q96DG6) | -0.059 | 0.22 (active) | 0.018 | -0.009 | -0.056 | -0.082 | 0 | 0.014 | -0.04 | -0.011
DCP2 (UniProt Q8IU60) | -0.005 | -0.005 | 0.067 | 0.003 | 0.006 | 0.021 | 0.034 | -0.043 | 0.081 | -0.002
CNOT4 isoform 6 (UniProt O95628) | -0.004 | 0.021 | 0.033 | -0.007 | -0.003 | 0.049 | 0.037 | -0.281 (active) | -0.026 | 0.012
CTNND1 isoform 3 (UniProt O60716) | 0.01 | 0.001 | -0.058 | -0.028 | 0 | 0.006 | -0.036 | -0.016 | 0.032 | -0.025
DPM1 (UniProt O60762) | -0.016 | -0.018 | -0.025 | -0.027 | -0.009 | 0.033 | 0.015 | 0.006 | 0.014 | 0.023
COMT (UniProt P21964) | 0.01 | 0.019 | 0.01 | 0.016 | 0.009 | -0.045 | 0.002 | 0.031 | 0.019 | 0.01
DGCR8 (UniProt Q8WYQ5) | 0.031 | -0.049 | 0.014 | -0.014 | 0.015 | 0.02 | -0.018 | -0.219 | 0.071 | -0.006
CKAP5 (UniProt Q14008) | -0.024 | -0.008 | 0.015 | -0.012 | -0.007 | 0.007 | 0.005 | -0.013 | 0.023 | 0.006
DFFB (UniProt O76075) | 0.076 | -0.01 | 0.054 | -0.068 | -0.027 | 0.044 | 0.08 | 0.033 | -0.07 | -0.039
CYCS (UniProt P99999) | 0.027 | 0.024 | 0 | 0.004 | -0.016 | -0.05 | -0.005 | 0.012 | -0.015 | 0.031
CORO7 isoform 3 (UniProt P57737) | -0.01 | 0.002 | 0.016 | 0.031 | 0.009 | -0.013 | -0.006 | -0.006 | 0.02 | 0.005
DEF6 (UniProt Q9H4E7) | 0.016 | -0.007 | 0.098 | -0.014 | 0.022 | 0.028 | -0.024 | -0.026 | 0.066 | -0.001
CNOT2 (UniProt Q9NZN8) | 0.022 | 0.037 | 0.016 | -0.013 | -0.001 | -0.01 | 0.03 | 0.006 | -0.007 | 0.011
CHORDC1 (UniProt Q9UHD1) | -0.002 | 0.004 | -0.009 | -0.001 | -0.032 | -0.009 | 0.001 | 0.023 | 0.033 | 0.006
CNOT6L (UniProt Q96LI5) | 0.02 | 0.015 | 0.037 | -0.06 | -0.05 | 0.064 | -0.07 | 0.008 | -0.041 | 0.016
CHEK2 (UniProt O96017) | 0.04 | -0.043 | -0.011 | 0.081 | 0.211 | 0.013 | -0.002 | -0.041 | 0.073 | 0.013
DNAJC3 (UniProt Q13217) | 0.009 | -0.004 | -0.022 | 0.007 | -0.021 | 0.024 | 0.006 | -0.011 | -0.054 | -0.018
CSTB (UniProt P04080) | 0.017 | -0.047 | 0.03 | -0.065 | 0.019 | -0.059 | 0.037 | 0.121 | 0.009 | 0.021
CSNK2A2 (UniProt P19784) | -0.015 | 0.666 (active) | 0.012 | -0.014 | -0.01 | -0.046 | 0.185 | -0.017 | 0.003 | 0
CSNK1A1 (UniProt P48729) | -0.098 | 0.148 | 0.088 | -0.002 | -0.035 | -0.019 | -0.002 | -0.029 | 0 | 0.003
DIAPH1 (UniProt O60610) | -0.028 | -0.004 | -0.006 | 0.005 | -0.01 | -0.009 | 0.003 | -0.004 | 0.001 | 0.004
CHMP4A isoform 2 (UniProt Q9BY43) | -0.002 | 0.011 | 0.03 | -0.041 | 0.036 | 0.011 | -0.02 | 0.036 | -0.03 | -0.007
CKM (UniProt P06732) | -0.002 | 0.056 | 0.046 | -0.076 | 0.002 | -0.001 | -0.029 | 0.044 | 0.005 | -0.02
